Reference: PubChem BioAssay (EPA / NIEHS)
Several values for one entry are separate records, joined by “and”; a condition that tells them apart may be missing. Equal values may be shown once. Records with an inconclusive call do not appear. Activity calls are given as the source filed them. How the source made its calls: active means hit-call score of the fitted dose curve at least 0.9, where 1 is the maximum; inconclusive means response in the unintended direction; inactive means score below 0.9.

target: rat Adrenergic, Alpha 1, Non-selective Receptor (Adra1), Adra1a (gene 29412) (UniProt P43140); test: NVS_GPCR_rAdra1_NonSelective: NovaScreen (NVS) G Protein-Coupled Receptor Assay for rat Adrenergic, Alpha 1, Non-selective Receptor (Adra1) (AID 2283289)
Sequence (P43140 whole entry, looked up): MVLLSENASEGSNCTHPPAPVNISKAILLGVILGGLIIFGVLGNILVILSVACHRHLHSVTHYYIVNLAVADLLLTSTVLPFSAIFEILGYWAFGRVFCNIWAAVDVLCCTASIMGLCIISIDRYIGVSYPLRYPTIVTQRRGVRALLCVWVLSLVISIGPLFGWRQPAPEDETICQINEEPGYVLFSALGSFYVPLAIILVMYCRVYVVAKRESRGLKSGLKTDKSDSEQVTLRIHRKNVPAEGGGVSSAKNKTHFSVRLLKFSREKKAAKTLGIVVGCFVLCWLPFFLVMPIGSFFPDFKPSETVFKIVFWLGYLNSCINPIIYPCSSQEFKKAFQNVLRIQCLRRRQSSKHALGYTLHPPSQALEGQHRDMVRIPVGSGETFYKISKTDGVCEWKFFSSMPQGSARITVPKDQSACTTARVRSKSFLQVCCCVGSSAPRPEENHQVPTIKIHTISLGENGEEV
Experimental: NVS_GPCR_rAdra1_NonSelective is a biochemical, single-readout assay that uses extracted gene-proteins from Rat forebrain membranes in a tissue-based cell-free assay. Measurements were taken 1 hour after chemical dosing in a 48-well plate.NVS_GPCR_rAdra1_NonSelective is one of one assay component(s) measured or calculated from the NVS_GPCR_rAdra1_NonSelective assay. It is designed to make measurements of radioligand binding, a form of binding reporter, as detected with scintillation counting signals by Filter-based radiodetection technology.Data from the assay component NVS_GPCR_rAdra1_NonSelective was analyzed into 1 assay endpoint. This assay endpoint, NVS_GPCR_rAdra1_NonSelective, was analyzed in the positive analysis fitting direction relative to DMSO as the negative control and baseline of activity. Using a type of binding reporter, loss-of-signal activity can be used to understand changes in the binding as they relate to the gene Adra1a. Furthermore, this assay endpoint can be referred to as a primary readout, because the performed assay has only produced 1 assay endpoint. To generalize the intended target to other relatable targets, this assay endpoint is annotated to the gpcr intended target family, where the subfamily is rhodopsin-like receptor.
Binding assays used specific radioligands (tritiated, iodinated) with non-radioactive competitive displacement ligands in agonist or antagonist protocols (as indicated) and various reference compounds and inhibitors to titrate specific binding to receptors and transporters. Most enzyme assays (CYPs, kinases, phosphatases, proteases, HDACs) used recombinant protein and specific substrates (fluorescence mostly, some colorimetric and radioactive) and inhibitors, followed by a biochemical separation of substrate and product. All assays for the biochemical HTS were initially run in duplicate at a single concentration (10 uM for CYP450 assays and 25 uM for all others). […]

| Compound | outcome |
| --- | --- |
| Cc1c(F)c(F)c(COC(=O)C2C(/C=C(\Cl)C(F)(F)F)C2(C)C)c(F)c1F (stereo not given) | inactive |
| CCCCOC(=O)c1ccccc1C(=O)OCCCC | inactive |
| COc1ccc(C(c2ccc(OC)cc2)C(Cl)(Cl)Cl)cc1 | inactive |

target: human Opioid Receptor Mu (Opiate Mu), OPRM1 (gene 4988) (UniProt P35372); test: NVS_GPCR_hOpiate_mu: NovaScreen (NVS) G Protein-Coupled Receptor Assay for human Opioid Receptor Mu (Opiate Mu) (AID 2283290);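 further: hits lower bound tracer signal versus DMSO meaning displacement of the ligand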
Sequence (P35372 whole entry, looked up): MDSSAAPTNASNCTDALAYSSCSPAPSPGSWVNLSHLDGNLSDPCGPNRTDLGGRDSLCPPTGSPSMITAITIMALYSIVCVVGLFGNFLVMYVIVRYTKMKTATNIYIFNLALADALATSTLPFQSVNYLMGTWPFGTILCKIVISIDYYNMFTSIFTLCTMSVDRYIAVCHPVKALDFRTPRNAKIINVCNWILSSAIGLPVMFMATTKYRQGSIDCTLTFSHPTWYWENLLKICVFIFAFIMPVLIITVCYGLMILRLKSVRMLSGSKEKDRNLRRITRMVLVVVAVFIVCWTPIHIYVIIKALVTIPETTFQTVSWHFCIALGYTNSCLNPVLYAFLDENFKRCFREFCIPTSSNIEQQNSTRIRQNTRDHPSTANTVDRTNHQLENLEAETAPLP
Outline: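 Radioligand displacement binding on membranes from CHO cells expressing the receptor, 2.5 h after dosing, filter-based scintillation counting; loss of signal vs DMSO baseline. Screened in duplicate at 25 uM, actives then run in concentration series.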

| Compound | outcome | AC50 |
| --- | --- | --- |
| N#CC(CCc1ccc(Cl)cc1)(Cn1cncn1)c1ccccc1 (stereo not given) | inactive | – |
| COC(=O)N(OC)c1ccccc1COc1ccn(-c2ccc(Cl)cc2)n1 | – | 0.879 µM (active) |
| CO/C=C(/C(=O)OC)c1ccccc1Oc1cc(Oc2ccccc2C#N)ncn1 | inactive | – |
| CCCC1COC(Cn2cncn2)(c2ccc(Cl)cc2Cl)O1 (stereo not given) | – | 8.68 µM (active) |
| CNC(=S)S | inactive | – |
| O=C(Nc1ccccc1)Nc1ccnc(Cl)c1 | – | 6.97 µM (active) |
| CN(C)C(=S)SSC(=S)N(C)C | – | 5.29 µM (active) |
| COc1ccc(C(c2ccc(OC)cc2)C(Cl)(Cl)Cl)cc1 | inactive | – |
| CCOP(=S)(OCC)SCn1c(=O)oc2cc(Cl)ccc21 | – | 19.2 µM (active) |
| CC1COC(Cn2cncn2)(c2ccc(Oc3ccc(Cl)cc3)cc2Cl)O1 (stereo not given) | – | 1.88 µM (active) |
| C=CCC1=C(C)C(OC(=O)C2C(C=C(C)C)C2(C)C)CC1=O (stereo not given) | inactive | – |
| CCCCNC(=O)OCC#CI | – | 9.57 µM (active) and 6.68 µM (active) |
| CS/C(C)=N/OC(=O)N(C)SN(C)C(=O)O/N=C(\C)SC | inactive | – |

target: guinea pig Bradykinin Receptor B2 (BK2), BDKRB2 (gene 100135486) (UniProt O70526); test: NVS_GPCR_gBK2: NovaScreen (NVS) G Protein-Coupled Receptor Assay for guinea pig Bradykinin Receptor B2 (BK2) (AID 2283292)
Sequence (O70526 whole entry, looked up): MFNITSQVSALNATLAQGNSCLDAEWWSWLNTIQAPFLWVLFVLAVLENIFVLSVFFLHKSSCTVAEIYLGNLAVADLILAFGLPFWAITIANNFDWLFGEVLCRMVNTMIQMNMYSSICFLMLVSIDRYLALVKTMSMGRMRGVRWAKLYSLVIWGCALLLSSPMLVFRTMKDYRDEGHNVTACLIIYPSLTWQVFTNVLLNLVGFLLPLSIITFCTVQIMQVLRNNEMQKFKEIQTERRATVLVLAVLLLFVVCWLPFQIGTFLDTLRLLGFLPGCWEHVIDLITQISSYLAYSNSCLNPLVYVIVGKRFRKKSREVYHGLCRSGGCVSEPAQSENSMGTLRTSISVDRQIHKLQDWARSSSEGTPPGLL
Outline: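 Radioligand displacement on guinea pig ileum membranes for 1 h, read by filter-based scintillation counting; loss of signal relative to DMSO. Compounds were screened in duplicate at 25 uM, and those passing the threshold were retested in concentration-response up to 50 uM.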

| Compound | outcome |
| --- | --- |
| CCCN(CCC)c1c([N+](=O)[O-])cc(S(N)(=O)=O)cc1[N+](=O)[O-] | inactive |
| O=C(O)c1nc(Cl)ccc1Cl | inactive |
| CO/C=C(/C(=O)OC)c1ccccc1Oc1cc(Oc2ccccc2C#N)ncn1 | inactive |

target: guinea pig Serotonin, 5-Hydroxytryptamine Receptor 4 (5HT4), HTR4 (gene 100135548) (UniProt O70528); test: NVS_GPCR_g5HT4: NovaScreen (NVS) G Protein-Coupled Receptor Assay for guinea pig Serotonin, 5-Hydroxytryptamine Receptor 4 (5HT4) (AID 2283294)
Sequence (O70528 whole entry, looked up): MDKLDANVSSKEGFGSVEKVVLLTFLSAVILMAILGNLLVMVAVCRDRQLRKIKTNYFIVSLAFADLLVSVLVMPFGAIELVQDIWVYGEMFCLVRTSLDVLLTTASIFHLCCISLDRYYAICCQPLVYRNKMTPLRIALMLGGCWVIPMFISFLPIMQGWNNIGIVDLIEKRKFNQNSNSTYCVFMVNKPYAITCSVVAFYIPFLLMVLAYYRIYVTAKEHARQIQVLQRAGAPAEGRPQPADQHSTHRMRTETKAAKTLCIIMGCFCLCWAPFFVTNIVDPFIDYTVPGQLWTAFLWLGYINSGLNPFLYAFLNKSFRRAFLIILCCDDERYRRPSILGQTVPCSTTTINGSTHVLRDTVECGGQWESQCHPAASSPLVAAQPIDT
Outline: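 Guinea pig striatal membranes; radioligand competitive displacement, filtration and scintillation counting after 1 h. Primary screen in duplicate at 25 uM; actives then tested in concentration series; loss of binding signal fitted relative to DMSO.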

| Compound | AC50 | outcome |
| --- | --- | --- |
| CON(C)C(=O)Nc1ccc(Cl)c(Cl)c1 | 12.4 µM (active) | – |
| CO/C=C(/C(=O)OC)c1ccccc1Oc1cc(Oc2ccccc2C#N)ncn1 | – | inactive |
| O=C(Nc1ccccc1)Nc1ccnc(Cl)c1 | 9.9 µM (active) | – |
| CC1COC(Cn2cncn2)(c2ccc(Oc3ccc(Cl)cc3)cc2Cl)O1 (stereo not given) | – | inactive |
| Oc1ccccc1-c1ccccc1 | – | inactive |
| CCCCNC(=O)OCC#CI | 13.7 µM (active) and 25 µM (active) | – |
